Source: PubChem BioAssay
Rows were chosen to be rich in hits. Some 2.4% of all compounds tested hit in one or more screens of this group.
ABHD5-PLIN5 inh: ABHD5-PLIN5 interaction inhibitors, primary screen, cell lysate, split luciferase complementation, luminescence. Perilipin-5 (Homo sapiens) + 1-acylglycerol-3-phosphate O-acyltransferase ABHD5 (Homo …. Split G. princeps luciferase complementation, 4 h. inhibition, % at 4 µM. hit rate 0.78% among 360,000;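 active = inhibition above the mean inhibition across every tested compound plus 3 SD, cut at about 22% in these data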;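 also: 0% = DMSO only wells and the 100% control is not disclosed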
Target sequence (Q00G26 whole entry, looked up): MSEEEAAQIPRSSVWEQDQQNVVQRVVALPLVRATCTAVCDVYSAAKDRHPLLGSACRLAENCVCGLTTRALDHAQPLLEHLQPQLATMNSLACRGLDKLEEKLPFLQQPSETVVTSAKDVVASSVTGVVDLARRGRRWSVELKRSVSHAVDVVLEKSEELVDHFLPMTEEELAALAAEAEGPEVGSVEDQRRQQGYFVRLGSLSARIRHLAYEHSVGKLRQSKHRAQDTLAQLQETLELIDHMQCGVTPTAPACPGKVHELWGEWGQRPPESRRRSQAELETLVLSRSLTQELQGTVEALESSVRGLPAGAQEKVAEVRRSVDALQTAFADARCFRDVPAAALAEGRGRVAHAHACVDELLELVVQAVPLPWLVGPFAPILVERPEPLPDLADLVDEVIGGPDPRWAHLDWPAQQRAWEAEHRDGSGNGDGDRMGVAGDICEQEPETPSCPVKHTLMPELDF
Target sequence (Q8WTS1 whole entry, looked up): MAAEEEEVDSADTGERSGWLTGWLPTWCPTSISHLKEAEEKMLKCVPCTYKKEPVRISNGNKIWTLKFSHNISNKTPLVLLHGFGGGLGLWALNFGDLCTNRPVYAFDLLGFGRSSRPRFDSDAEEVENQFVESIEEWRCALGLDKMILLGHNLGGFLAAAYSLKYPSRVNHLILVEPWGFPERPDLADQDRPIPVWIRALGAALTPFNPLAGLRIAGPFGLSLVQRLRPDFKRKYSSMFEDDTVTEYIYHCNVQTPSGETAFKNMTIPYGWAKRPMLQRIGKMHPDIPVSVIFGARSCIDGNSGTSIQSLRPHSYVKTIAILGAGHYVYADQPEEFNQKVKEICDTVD
m5-HT2A agonist: mouse Htr2a agonists via beta-arrestin recruitment, primary screen, cell-based, luminescence | hit rate 0.66% among 360,000 | CHO-K1 mHTR2A beta-arrestin complementation; percent of 30 µM serotonin response | 5-hydroxytryptamine receptor 2A (Mus musculus), P35363 | activation, % at 7.6 µM;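 active = activation above a run cutoff, the mean activation of all tested compounds plus 3 SD, cut at about 14% in these data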;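 also: 0% = plate median of compound wells and 100% = 30 µM serotonin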
CRFR2-BP antag: antagonists of CRF-BP/CRF-R2 complex, primary screen, cell-based, HEK293, calcium dye fluorescence, uHTS; CRF-induced calcium fluorescence; inhibition, % at 11.8 µM; hit rate 0.59% among 350,000;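 active = inhibition of the ligand-induced calcium signal above about 50% at the single tested concentration, limit read from the data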
TLR4-MyD88 BLA: inhibitors of TLR4-MyD88 association in cells, primary screen, cell-based, HeLa CL3-4, BLA complementation, FRET ratio. AID 861, 2007. hit rate 0.18% among 200,000. HeLa CL3-4 TLR4/MyD88 BLA complementation. inhibition, % at 8.4 µM; in the data active = inhibition above about 25%;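 also: 0% = vehicle and 100% = reference inhibitor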
TLR9-MyD88 inh: inhibitors of TLR9-MyD88 association in cells, primary screen, cell-based, CHO, BLA complementation, fluorescence | Toll-like receptor 9 (Homo sapiens) + Myeloid differentiation primary response protein … | CCF4 FRET ratio | inhibition, % at 4.98 µM | hit rate 0.21% among 340,000;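 active = inhibition above the mean over all tested compounds plus 3 SD, cut at about 21% in these data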;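 also: 0% = DMSO only wells and 100% = clavulanate BLA inhibitor control wells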
NOD2 RIPK2 PPI: NOD2-RIPK2 binding disruptors in cells, primary screen, fluorescence, CHO cells, BLA complementation; Receptor-interacting serine/threonine-protein kinase 2 (Homo sapiens), O43353; CCF4 ratio; inhibition, % at 4.98 µM; hit rate 0.38% among 360,000; in the data active = inhibition above about 21%;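 also: 0% = vehicle only and 100% = reference blocker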
Numbers without * were called inactive; . = no result given.

SMILES | ABHD5-PLIN5 inh | m5-HT2A agonist | CRFR2-BP antag | TLR4-MyD88 BLA | TLR9-MyD88 inh | NOD2 RIPK2 PPI
O=C1c2ccccc2C(c2nnnn2-c2ccc3c(c2)OCCO3)N1CCCn1ccnc1 (stereo not drawn) | -6 | 1 | . | . | . | -5
COc1cccc(CN2CCN(Cc3cc(OC)c(OC)cc3[N+](=O)[O-])CC2)c1 | 0 | 0 | 64* | 5 | -7 | 6
COc1ccc(NC(=O)c2cccc3c(-c4ccc(O)c(OC)c4)coc23)cc1 | -2 | 2 | . | . | . | -5
Cn1cccc1/C=N/n1c(-c2ccc(Cl)cc2)n[nH]c1=S | -18 | 0 | -19 | 1 | 0 | -3
COc1cccc(-c2nc(NCCN3CCOCC3)c3ccccc3n2)c1O | 7 | 4 | -11 | 15 | 5 | 9
CCOC(=O)C1CN(S(=O)(=O)c2ccccc2)C1 | -5 | 7 | 18 | -5 | 6 | 2
CC(NC(=O)C1CCCN1S(=O)(=O)c1cccc2nsnc12)c1ccccc1 (stereo not drawn) | 2 | 3 | 76* | . | -9 | -14
O=C(CCCOc1ccc(Cl)cc1)Nc1cccc(C(=O)O)c1 | -5 | 1 | 84* | 3 | 5 | 7
O=C(CCCN1C(=O)C(=Cc2ccc3c(c2)OCO3)SC1=S)Nc1ccc(C(=O)O)c(O)c1 | 16 | -3 | . | . | . | -20
O=c1oc(-c2ccco2)nc2sc3c(c12)CCCC3 | -1 | -1 | 52* | 4 | 7 | -4
N/C(Cc1ccc([N+](=O)[O-])cc1)=N\OC(=O)c1ccc(Br)cc1 | 3 | -2 | 62* | -10 | 1 | -3
Cc1ccc(SCc2noc(-c3c(C)noc3C)n2)cc1 | -2 | -1 | 52* | . | -6 | -6
Clc1ccc(N2O[C@H]3C=C[C@@H]2C3)nc1 | -6 | -4 | . | . | . | 8
COc1ccc(OC)c(NC(=O)C2(C)CCN2C(=O)CC2CC2)c1 (stereo not drawn) | 0 | -4 | . | . | . | 2
COc1ccc(NC(=O)c2c(F)cccc2F)cc1S(=O)(=O)Nc1ccc(Br)cc1 | 10 | -3 | 63* | 0 | -7 | -4
CCNS(=O)(=O)c1ccc(NS(=O)(=O)c2cc(C)ccc2C)cc1 | 15 | -3 | -2 | -16 | 5 | -9
Clc1ccc(CSc2nnc(-c3c[nH]c4ccccc34)o2)cc1 | -2 | 2 | 3 | 5 | 8 | -4
CC(C)CNc1ncnc2c1ncn2[C@H]1CN(Cc2ccc3c(c2)OCO3)C[C@@H](CO)O1 | 4 | 5 | . | . | . | 3
COc1cc(/C=C2\CC/C(=C\c3cc(OC)c(OC)c(OC)c3)C2=O)cc(OC)c1OC | 3 | 2 | -4 | -4 | -2 | 2
CC1=C(C(=O)OCc2ccccc2)C(/C=C/c2ccccc2)N2C(=O)CCSC2=N1 (stereo not drawn) | -2 | -1 | 69* | -10 | -17 | -3
C=C(CN(C)C)C(=O)c1cc(C)ccc1C | 67* | -5 | 8 | . | 0 | 45*
Cc1cc[n+](CC(=O)c2ccc(NC(=O)c3ccccc3)cc2)cc1 | -1 | -1 | -6 | -11 | -3 | -5
Cc1cc2nc(-c3ccc(C#N)cc3)c(Cc3ccsc3)n2c(C)c1Br | 0 | -4 | . | . | . | -2
CC(C)OCc1c(C(=O)OC/C(O)=C(\C#N)c2nc3ccccc3[nH]2)oc2ccccc12 | -2 | 6 | 62* | 2 | 3 | -2
O=C(NCc1cccs1)Nc1cccs1 | 2 | 5 | -12 | -9 | 0 | -11
SMILES | ABHD5-PLIN5 inh | m5-HT2A agonist | CRFR2-BP antag | TLR4-MyD88 BLA | TLR9-MyD88 inh | NOD2 RIPK2 PPI
COc1cc(/C=N/N(C)c2ccccc2)cc(Cl)c1O | -2 | -5 | 53* | -10 | 0 | -10
CC[C@@H](C)[C@@H]1CN([C@@H](C)CN2CCC[C@H]2CN2C(N)=NC[C@H]2CC(C)C)C(=N)N1CCc1ccc(Cl)c(Cl)c1 | 30* | -6 | 17 | . | 5 | -9
N#C/C(N=Nc1ccccc1O)=N\Nc1ccccc1O | 22 | -1 | 97* | . | -10 | -5
CCn1cc(/C=C(\NC(=O)c2ccccc2)C(=O)NCCCn2ccnc2)c2ccccc21 | 4 | 3 | 14 | . | 6 | 6
C/C=C/C=C/C(=O)OC(C)C(=O)Nc1cc([N+](=O)[O-])ccc1OC (stereo not drawn) | -1 | 6 | 112* | -2 | -10 | -8
CSc1ccc(CNC(=O)C2(C)CCCN(C(C)C)C2)cc1 (stereo not drawn) | 6 | -3 | . | . | . | -9
CN1CCN(C2Cc3cc(Cl)ccc3Sc3cc(F)ccc32)CC1 (stereo not drawn) | 10 | -12 | -24 | . | -9 | 6
O=C(/C=C/c1cccc([N+](=O)[O-])c1)c1ccc2c(c1)OCCO2 | 23* | -1 | -24 | 14 | 0 | 0
CC1(c2ccccc2)CC(C)(C)N2C(=O)/C(=C3\SC(=S)NC3=O)c3cccc1c32 (stereo not drawn) | 4 | 0 | 54* | 4 | -4 | 3
CC(NC(=O)COC(=O)C12CC3CC(CC(Br)(C3)C1)C2)c1ccccc1 (stereo not drawn) | 1 | -1 | 62* | . | -3 | -8
COC(=O)CSc1nn(-c2ccc(F)cc2)c(=S)s1 | -2 | -4 | 51* | 7 | 3 | -3
CCOc1ccc(C(=O)Nc2ccc(Cl)cn2)cc1Cl | 2 | 0 | 56* | -4 | 0 | 8
CCN(CC)c1ccc(NC2=C(Cl)C(=O)c3ccccc3C2=O)cc1 | -1 | 6 | 59* | -5 | 1 | 2
COCCNC(=O)/C(C#N)=C/c1cccc(NC(=O)c2ccccc2Cl)c1 | 5 | 2 | 10 | -4 | -6 | 1
